The results in this text go back to the supplement of paper PMC12819154, “High-throughput peptide-centric local stability assay extends protein–ligand identification to membrane proteins, tissues and bacteria” (Nature Structural & Molecular Biology, 2025).

UniProt Q96S94, sequence (Q96S94 whole entry): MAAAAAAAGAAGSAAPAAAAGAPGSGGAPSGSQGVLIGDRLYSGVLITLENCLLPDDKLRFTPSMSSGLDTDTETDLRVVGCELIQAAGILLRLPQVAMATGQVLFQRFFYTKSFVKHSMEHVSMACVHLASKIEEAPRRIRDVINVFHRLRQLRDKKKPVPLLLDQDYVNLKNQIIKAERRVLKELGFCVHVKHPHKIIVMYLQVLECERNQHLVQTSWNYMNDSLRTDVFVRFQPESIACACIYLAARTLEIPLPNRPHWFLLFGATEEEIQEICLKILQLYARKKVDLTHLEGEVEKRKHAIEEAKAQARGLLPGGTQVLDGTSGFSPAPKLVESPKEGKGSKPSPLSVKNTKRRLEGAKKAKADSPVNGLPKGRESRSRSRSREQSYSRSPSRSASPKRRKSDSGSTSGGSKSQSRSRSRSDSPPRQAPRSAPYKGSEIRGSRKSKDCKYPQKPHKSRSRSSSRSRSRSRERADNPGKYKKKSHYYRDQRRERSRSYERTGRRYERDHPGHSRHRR
UniProt Q02040, sequence (Q02040 whole entry): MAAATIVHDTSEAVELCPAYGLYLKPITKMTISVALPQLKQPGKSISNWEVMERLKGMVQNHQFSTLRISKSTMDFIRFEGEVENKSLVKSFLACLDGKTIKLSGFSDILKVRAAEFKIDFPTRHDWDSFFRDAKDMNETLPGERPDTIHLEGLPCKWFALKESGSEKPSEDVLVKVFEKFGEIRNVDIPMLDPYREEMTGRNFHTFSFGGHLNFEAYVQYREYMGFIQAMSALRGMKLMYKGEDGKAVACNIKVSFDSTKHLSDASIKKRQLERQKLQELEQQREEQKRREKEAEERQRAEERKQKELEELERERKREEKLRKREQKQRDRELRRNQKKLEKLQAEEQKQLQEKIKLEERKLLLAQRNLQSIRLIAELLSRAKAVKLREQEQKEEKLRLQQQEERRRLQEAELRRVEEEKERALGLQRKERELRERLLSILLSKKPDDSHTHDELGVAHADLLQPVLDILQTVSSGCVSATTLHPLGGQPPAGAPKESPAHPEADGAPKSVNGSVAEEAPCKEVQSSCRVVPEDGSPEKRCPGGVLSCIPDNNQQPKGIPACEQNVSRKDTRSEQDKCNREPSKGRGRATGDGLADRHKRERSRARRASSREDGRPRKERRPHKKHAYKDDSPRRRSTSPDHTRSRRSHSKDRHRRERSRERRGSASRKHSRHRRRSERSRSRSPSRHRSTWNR
UniProt Q9P289, sequence (Q9P289 whole entry, looked up): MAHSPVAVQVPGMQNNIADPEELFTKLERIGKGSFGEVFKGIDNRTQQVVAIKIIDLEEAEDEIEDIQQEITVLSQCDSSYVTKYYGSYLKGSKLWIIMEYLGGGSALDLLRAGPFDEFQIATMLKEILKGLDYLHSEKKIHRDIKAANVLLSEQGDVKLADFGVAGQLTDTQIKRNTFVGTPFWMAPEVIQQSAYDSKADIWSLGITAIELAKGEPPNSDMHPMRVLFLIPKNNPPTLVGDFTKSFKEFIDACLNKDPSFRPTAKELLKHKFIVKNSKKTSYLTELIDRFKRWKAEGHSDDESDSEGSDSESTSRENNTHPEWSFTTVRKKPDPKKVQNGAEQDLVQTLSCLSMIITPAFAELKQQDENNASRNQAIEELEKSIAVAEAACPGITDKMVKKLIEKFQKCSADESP
UniProt Q00532, sequence (Q00532 whole entry): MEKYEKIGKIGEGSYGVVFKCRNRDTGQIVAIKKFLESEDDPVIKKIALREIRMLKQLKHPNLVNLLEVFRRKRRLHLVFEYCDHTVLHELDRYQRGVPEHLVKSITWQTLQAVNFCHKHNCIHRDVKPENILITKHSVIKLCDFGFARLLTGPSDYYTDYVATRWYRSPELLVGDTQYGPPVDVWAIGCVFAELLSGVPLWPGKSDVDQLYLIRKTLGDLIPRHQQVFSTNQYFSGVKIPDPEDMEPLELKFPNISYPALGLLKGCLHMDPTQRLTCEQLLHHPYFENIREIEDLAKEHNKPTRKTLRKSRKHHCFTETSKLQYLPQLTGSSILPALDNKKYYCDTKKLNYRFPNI
UniProt Q9UL54, sequence (Q9UL54 whole entry): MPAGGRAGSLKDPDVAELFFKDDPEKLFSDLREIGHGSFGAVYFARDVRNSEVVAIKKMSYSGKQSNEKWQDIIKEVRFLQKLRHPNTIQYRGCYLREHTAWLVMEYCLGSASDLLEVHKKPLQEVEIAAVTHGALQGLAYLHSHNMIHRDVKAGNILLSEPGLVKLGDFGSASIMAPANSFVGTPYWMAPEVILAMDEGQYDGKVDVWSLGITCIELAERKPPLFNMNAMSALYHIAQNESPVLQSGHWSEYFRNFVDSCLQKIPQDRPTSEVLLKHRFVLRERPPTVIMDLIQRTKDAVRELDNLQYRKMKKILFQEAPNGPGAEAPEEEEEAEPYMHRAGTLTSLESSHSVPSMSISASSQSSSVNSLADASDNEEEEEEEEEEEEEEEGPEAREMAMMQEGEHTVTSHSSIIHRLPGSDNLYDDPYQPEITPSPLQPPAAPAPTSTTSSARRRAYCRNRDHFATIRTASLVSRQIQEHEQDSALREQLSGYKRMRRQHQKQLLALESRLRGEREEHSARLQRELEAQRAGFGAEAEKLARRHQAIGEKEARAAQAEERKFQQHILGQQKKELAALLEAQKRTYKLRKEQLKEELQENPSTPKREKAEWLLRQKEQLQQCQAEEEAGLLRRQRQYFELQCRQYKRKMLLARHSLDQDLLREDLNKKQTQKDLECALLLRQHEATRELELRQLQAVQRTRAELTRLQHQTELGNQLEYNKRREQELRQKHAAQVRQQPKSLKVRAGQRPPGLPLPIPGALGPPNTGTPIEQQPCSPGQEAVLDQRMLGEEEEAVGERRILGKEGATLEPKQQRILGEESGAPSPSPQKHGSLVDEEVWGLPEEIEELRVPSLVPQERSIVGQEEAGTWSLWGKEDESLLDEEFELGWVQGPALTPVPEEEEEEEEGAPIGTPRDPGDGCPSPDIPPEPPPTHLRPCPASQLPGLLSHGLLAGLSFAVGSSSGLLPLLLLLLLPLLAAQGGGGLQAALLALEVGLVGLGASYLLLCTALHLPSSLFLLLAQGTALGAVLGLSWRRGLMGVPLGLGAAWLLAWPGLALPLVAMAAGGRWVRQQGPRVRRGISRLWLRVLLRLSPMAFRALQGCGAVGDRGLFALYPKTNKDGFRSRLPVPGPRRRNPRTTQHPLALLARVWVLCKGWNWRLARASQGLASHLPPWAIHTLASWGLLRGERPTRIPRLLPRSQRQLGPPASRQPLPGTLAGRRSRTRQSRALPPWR
UniProt P31323, sequence (P31323 whole entry): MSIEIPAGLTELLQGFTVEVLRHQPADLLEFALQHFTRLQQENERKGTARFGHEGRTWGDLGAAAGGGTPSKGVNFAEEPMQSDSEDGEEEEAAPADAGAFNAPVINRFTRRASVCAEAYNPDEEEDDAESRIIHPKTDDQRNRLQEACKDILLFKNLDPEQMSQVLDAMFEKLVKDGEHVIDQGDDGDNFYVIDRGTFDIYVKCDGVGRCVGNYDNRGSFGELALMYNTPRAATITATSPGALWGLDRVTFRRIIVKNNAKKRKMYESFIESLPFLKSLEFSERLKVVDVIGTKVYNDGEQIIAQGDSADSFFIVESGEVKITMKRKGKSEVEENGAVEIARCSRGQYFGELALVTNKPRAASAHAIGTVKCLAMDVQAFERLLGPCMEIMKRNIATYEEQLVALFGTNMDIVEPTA
UniProt Q9H2K8, sequence (Q9H2K8 whole entry, looked up): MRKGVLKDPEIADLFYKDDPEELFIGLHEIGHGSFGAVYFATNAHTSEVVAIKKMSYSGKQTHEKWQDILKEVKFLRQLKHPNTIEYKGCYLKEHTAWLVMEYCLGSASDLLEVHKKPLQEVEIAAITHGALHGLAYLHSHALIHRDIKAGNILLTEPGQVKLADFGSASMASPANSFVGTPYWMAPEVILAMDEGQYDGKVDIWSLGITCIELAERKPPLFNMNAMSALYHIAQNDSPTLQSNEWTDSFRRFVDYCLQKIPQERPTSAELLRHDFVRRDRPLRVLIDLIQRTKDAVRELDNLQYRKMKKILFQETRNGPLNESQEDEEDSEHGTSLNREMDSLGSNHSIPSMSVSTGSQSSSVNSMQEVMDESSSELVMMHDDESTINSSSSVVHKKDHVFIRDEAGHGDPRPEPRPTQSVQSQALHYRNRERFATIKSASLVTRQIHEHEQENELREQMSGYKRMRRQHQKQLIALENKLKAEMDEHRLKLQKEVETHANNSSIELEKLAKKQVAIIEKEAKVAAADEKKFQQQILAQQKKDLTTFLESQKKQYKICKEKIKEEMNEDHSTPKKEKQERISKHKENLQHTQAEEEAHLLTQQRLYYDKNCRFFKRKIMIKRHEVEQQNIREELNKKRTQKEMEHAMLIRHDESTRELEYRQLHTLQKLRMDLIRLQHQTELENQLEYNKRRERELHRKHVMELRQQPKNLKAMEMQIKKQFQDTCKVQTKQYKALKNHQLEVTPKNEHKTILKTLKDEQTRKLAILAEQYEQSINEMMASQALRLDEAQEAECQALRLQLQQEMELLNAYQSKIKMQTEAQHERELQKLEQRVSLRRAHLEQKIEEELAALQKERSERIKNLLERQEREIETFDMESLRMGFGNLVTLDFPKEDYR
UniProt Q15759, sequence (Q15759 whole entry): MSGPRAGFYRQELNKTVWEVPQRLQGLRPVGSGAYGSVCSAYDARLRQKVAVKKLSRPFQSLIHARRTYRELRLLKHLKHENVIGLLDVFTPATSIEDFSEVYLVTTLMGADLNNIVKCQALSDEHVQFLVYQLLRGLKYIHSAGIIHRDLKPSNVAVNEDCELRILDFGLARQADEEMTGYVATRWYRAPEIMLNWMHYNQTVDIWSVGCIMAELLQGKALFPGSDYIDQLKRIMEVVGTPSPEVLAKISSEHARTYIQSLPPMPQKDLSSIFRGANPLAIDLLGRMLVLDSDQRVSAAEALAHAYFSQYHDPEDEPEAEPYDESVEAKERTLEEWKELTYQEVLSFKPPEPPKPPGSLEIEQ

Compound in this assay: CN[C@@H]1C[C@H]2O[C@@](C)([C@@H]1OC)n1c3ccccc3c3c4c(c5c6ccccc6n2c5c31)C(=O)NC4 [staurosporine]
Description: log2 fold change of tryptic peptide abundance, ligand vs vehicle (limited proteolysis) (log2 ratio); higher = more trypsin-susceptible (destabilized). The settings on record: ligand concentration: 20 uM; sample: K562 cleared lysate; digestion: 4 min, 22 C (HT-PELSA RT4min, Orbitrap Astral).
Consider “TAGLN2 (peptide sequence: TLMNLGGLAVAR, peptide start residue: 128) (UniProt P37802)”, for which the log2 fold change is 0.271.
The figure for “UniProt P25098 (peptide sequence: DLKPANILLDEHGHVR, peptide start residue: 317)” is -0.579.
As for “USP28 (peptide sequence: FVDPSAALDLLK, peptide start residue: 232) (UniProt Q96RU2)”, the figure is 0.578.
With “PRKAR2B (peptide sequence: CVGNYDNR, peptide start residue: 211) (UniProt P31323)”, the log2 fold change came to 0.866.
The figure for “PMPCA (peptide sequence: LYLNVLNR, peptide start residue: 363) (UniProt Q10713)” is -0.407; for “SRM (peptide sequence: AAFVLPEFAR, peptide start residue: 286) (UniProt P19623)” it is 0.362.
The figure for “EIF2B1 (peptide sequence: VAQTGQDLK, peptide start residue: 259) (UniProt Q14232)” is 0.366; for “MAPK11 (peptide sequence: ILDFGLAR, peptide start residue: 166) (UniProt Q15759)” it is -1.18; for “CDKL1 (peptide sequence: LCDFGFAR, peptide start residue: 693) (UniProt Q00532)” it is -0.936.
The figure for “CCNL2 (peptide sequence: HSMEHVSMACVHLASK, peptide start residue: 118) (UniProt Q96S94)” is -1.06.
As to “UniProt Q8TBX8 (peptide sequence: HGAGAEISTVHPEQYAK, peptide start residue: 394)”, the log2 fold change was -1.92.
On to “PIK3CB (peptide sequence: VFGEDSVGVIFK, peptide start residue: 794) (UniProt P42338)”, for which the log2 fold change was -0.385.
“PRDM15 (peptide sequence: VKREDLEAGGENLVR, peptide start residue: 882) (UniProt P57071)”: the log2 fold change was -1.86.
The figure for “UniProt P45984 (peptide sequence: DLKPSNIVVK, peptide start residue: 151)” is -2.08; for “CDKN1C (peptide sequence: SLFGPVDHEELSR, peptide start residue: 32) (UniProt P49918)” it is 1.39.
Consider “UniProt Q8N4C8 (peptide sequence: GNALKEDCIAYICR, peptide start residue: 122)”, for which the log2 fold change is -0.573.
As for “EIF2AK4 (peptide sequence: DLKPVNIFLDSDDHVK, peptide start residue: 848) (UniProt Q9P2K8)”, the figure is -1.33; as for “RIPK2 (peptide sequence: KTEYPDVAWPLR, peptide start residue: 110) (UniProt O43353)”, -0.494; as for “UniProt Q16513 (peptide sequence: HPFLVNLFACFQTK, peptide start residue: 717)”, -2.07.
The figure for “ULK2 (peptide sequence: IADFGFAR, peptide start residue: 163) (UniProt Q8IYT8)” is -1.68; for “UniProt Q02040 (peptide sequence: STMDFIR, peptide start residue: 72)” it is 0.414; for “LIMK2 (peptide sequence: TLDFGLNVK, peptide start residue: 553) (UniProt P53671)” it is -1.38.
As to “TAOK3 (peptide sequence: VLIDLIQR, peptide start residue: 285) (UniProt Q9H2K8)”, the log2 fold change is -1.49.
The figure for “UniProt Q13043 (peptide sequence: ATATQLLQHPFVR, peptide start residue: 270)” is -3.53; for “CAMKK1 (peptide sequence: DIKPSNLLLGDDGHVK, peptide start residue: 275) (UniProt Q8N5S9)” it is -3.71.
As for “RIPK1 (peptide sequence: IADLGLASFK, peptide start residue: 154) (UniProt Q13546)”, the figure is -0.814.
In the case of “TAOK2 (peptide sequence: ERPPTVIMDLIQR, peptide start residue: 284) (UniProt Q9UL54)”, the log2 fold change is -2.3.
The figure for “UniProt Q9P289 (peptide sequence: NNPPTLVGDFTK, peptide start residue: 234)” is -1.31; for “MAP3K4 (peptide sequence: DFLSHCLESDPK, peptide start residue: 1576) (UniProt Q9Y6R4)” it is -1.49.
